Data from PubChem BioAssay (NCI).
Compounds without any hit were thinned out: in the full panel of roughly 79,000, 15% have a hit. Activity calls are given as the source filed them. Rule as the data show it: active = growth inhibition above about 70%; inactive = the rest.

Key:
[1] = NCI Yeast Anticancer Drug Screen. Data for the rad52 strain (AID 147);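 also: 0% = growth of vehicle-treated control cultures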; settings: S. cerevisiae rad52 mutant growth inhibition, hits give high values
Outline: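 Yeast strain carrying a DNA damage repair alteration was exposed to test compounds. Growth inhibition was measured relative to vehicle-treated controls.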

[2] = NCI Yeast Anticancer Drug Screen. Data for the wt1 strain (AID 149);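 also: 0% = growth of vehicle-treated wt1 cultures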; settings: S. cerevisiae wt1 strain (SPY 50644) growth inhibition, hits give high values
Outline: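 Vehicle-normalised growth inhibition; strain wt1; compound exposure.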

[3] = NCI Yeast Anticancer Drug Screen. Data for the rad50EPP+ strain (AID 151);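 also: 0% = growth of vehicle-treated control cultures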; settings: S. cerevisiae rad50 mutant strain, hits give high values
Outline: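 Yeast strain carrying rad50 alteration (rad50EPP+) exposed to compounds; growth inhibition measured relative to vehicle-treated controls.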

[4] = NCI Yeast Anticancer Drug Screen. Data for the mgt1 strain (AID 153); settings: S. cerevisiae mgt1 mutant growth inhibition, hits give high values
Outline: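 Yeast mgt1 strain (DNA repair/cell-cycle alteration panel) exposed to compounds; growth inhibition measured relative to vehicle-treated controls.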

[5] = NCI Yeast Anticancer Drug Screen. Data for the rad50 strain (AID 155);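 also: 0% = growth of vehicle-only cultures of the same strain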; settings: S. cerevisiae rad50 strain growth inhibition, hits give high values
Outline: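 A DNA repair-deficient yeast mutant serves as the test organism; compound-induced growth inhibition is calculated against vehicle-treated cells.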

[6] = NCI Yeast Anticancer Drug Screen. Data for the mec2-1 strain (AID 157); settings: S. cerevisiae mec2-1 strain, hits give high values
Outline: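 mec2-1 yeast strain, carrying an alteration in DNA damage repair or cell cycle control, was exposed to compounds; growth inhibition was measured relative to vehicle-treated controls.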

[7] = NCI Yeast Anticancer Drug Screen. Data for the rad14 strain (AID 159);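 also: 0% = growth of vehicle-treated control cultures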; settings: S. cerevisiae rad14 strain growth inhibition, hits give high values
Outline: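 Vehicle-treated cultures served as the baseline for growth inhibition of a DNA repair-mutant yeast strain exposed to each compound.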

[8] = NCI Yeast Anticancer Drug Screen. Data for the sgs1 mgt1 strain (AID 161);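 also: 0% = growth of cultures given vehicle only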; settings: S. cerevisiae sgs1 mgt1 strain, hits give high values
Outline: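 Compounds are added to genetically altered yeast, and growth is compared with cultures given vehicle alone to give percent inhibition.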

[9] = NCI Yeast Anticancer Drug Screen. Data for the CLN2oe strain (AID 163);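 also: 0% = growth of vehicle-only control cultures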; settings: S. cerevisiae CLN2oe strain, hits give high values
Outline: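 Yeast cells carrying a defined cell-cycle control alteration were exposed to test compounds. Growth inhibition was scored against vehicle-treated control cultures.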

[10] = NCI Yeast Anticancer Drug Screen. Data for the cln2 rad14 strain (AID 165);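 also: 0% = growth equal to vehicle treated cultures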; settings: S. cerevisiae cln2 rad14 strain, hits give high values
Outline: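 Yeast carrying cln2 and rad14 alterations (cell cycle control and DNA damage repair) were exposed to compounds. Growth inhibition was measured against vehicle-treated controls.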

[11] = NCI Yeast Anticancer Drug Screen. Data for the bub3 strain (AID 167); settings: S. cerevisiae bub3 mutant strain, hits give high values
Outline: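 Inhibition values come from growth of compound-treated mutant yeast normalised to vehicle-treated controls.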

[12] = NCI Yeast Anticancer Drug Screen. Data for the wt2 strain (AID 169);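 also: 0% = growth of vehicle-treated yeast cultures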; settings: S. cerevisiae wt2 strain growth inhibition, hits give high values
Outline: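 Yeast cells were exposed to test compounds, and growth inhibition was measured relative to vehicle-treated controls.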

[13] = NCI Yeast Anticancer Drug Screen. Data for the mlh1 strain (AID 171);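 also: 0% = growth of vehicle-treated control cultures of the same strain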; settings: S. cerevisiae mlh1 strain growth inhibition, hits give high values
Outline: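 Yeast carrying a defined genetic alteration in DNA damage repair or cell cycle control were exposed to test compounds. Growth inhibition was measured relative to vehicle-treated controls.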

[14] = NCI Yeast Anticancer Drug Screen. Data for the sgs1 strain (AID 173);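 also: 0% = growth of vehicle-only control cultures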; settings: S. cerevisiae sgs1 mutant, hits give high values
Outline: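 Yeast mutant strains carrying defined defects in DNA damage repair or cell cycle control were exposed to test compounds. Growth inhibition was scored against vehicle-treated controls.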

[15] = NCI Yeast Anticancer Drug Screen. Data for the mlh1 rad18 strain (AID 175); settings: S. cerevisiae mlh1 rad18 strain growth inhibition, hits give high values
Outline: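 Growth inhibition of the yeast strain was measured after compound exposure and expressed relative to vehicle-treated controls. The strain carries defined defects in DNA damage repair.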

[16] = NCI Yeast Anticancer Drug Screen. Data for the rad18 strain (AID 177); settings: S. cerevisiae rad18 mutant growth inhibition, hits give high values
Outline: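 Yeast carrying a defined DNA damage repair alteration were exposed to compounds. Growth inhibition was expressed relative to vehicle-treated controls.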

[17] = at 5.0 µM (retest, dose inferred, filed as 0.5)
[18] = at 50.0 µM (retest, dose inferred, filed as 5.0)

Measured: growth inhibition

CN(CCc1ccccn1)c1ccc2c(c1)Cc1ccccc1-2
inactive: [1]; at 1.2 µM 1% | [1]; at 3.7 µM 11% | [1]; at 11.0 µM 54% | [1]; at 33.0 µM 45% | [1]; at 100.0 µM 53% | [2]; at 1.2 µM 1% | [2]; at 3.7 µM 7% | [2]; at 11.0 µM 6% | [2]; at 33.0 µM 5% | [2]; at 100.0 µM 2% | [3]; at 1.2 µM 29% | [3]; at 3.7 µM 68% | [4]; at 1.2 µM -3% | [4]; at 3.7 µM -4% | [4]; at 11.0 µM 1% | [4]; at 33.0 µM 3% | [4]; at 100.0 µM 19% | [5]; at 1.2 µM 4% | [5]; at 3.7 µM 26% | [5]; [17] 20% | [5]; at 11.0 µM 69% | [5]; at 33.0 µM 68% | [5]; [18] 57% | [5]; at 100.0 µM 67% | [6]; at 1.2 µM -1% | [6]; at 3.7 µM 8% | [6]; [17] 5% | [6]; at 11.0 µM 26% | [6]; at 33.0 µM 20% | [6]; [18] 1% | [6]; at 50.0 µM 4.05% | [6]; at 100.0 µM 20% | [7]; at 1.2 µM 1% | [7]; at 3.7 µM 10% | [7]; at 11.0 µM 38% | [7]; at 33.0 µM 37% | [7]; at 100.0 µM 56% | [8]; [17] 9% | [9]; at 1.2 µM -5% | [9]; at 3.7 µM -16% | [9]; at 11.0 µM -11% | [9]; at 33.0 µM -16% | [9]; at 100.0 µM -5% | [10]; [17] 0% | [10]; [18] 10% | [10]; at 50.0 µM -2.25% | [11]; at 1.2 µM 0% | [11]; at 3.7 µM -4% | [11]; [17] -12% | [11]; at 11.0 µM 13% | [11]; at 33.0 µM 21% | [11]; [18] 30% | [11]; at 50.0 µM 18.4% | [11]; at 100.0 µM 20% | [12]; at 1.2 µM -1% | [12]; at 3.7 µM -2% | [12]; at 11.0 µM 5% | [12]; at 33.0 µM 4% | [12]; at 100.0 µM 26% | [13]; at 1.2 µM 0% | [13]; at 3.7 µM 3% | [13]; at 11.0 µM 17% | [13]; at 33.0 µM 15% | [13]; at 100.0 µM 31% | [14]; at 1.2 µM 26% | [15]; [17] 20% | [16]; at 1.2 µM 46%
active: [3]; at 11.0 µM 91% | [3]; at 33.0 µM 89% | [3]; at 100.0 µM 88% | [5]; at 50.0 µM 90.2% | [8]; [18] 82% | [8]; at 50.0 µM 83.3% | [14]; at 3.7 µM 71% | [14]; at 11.0 µM 88% | [14]; at 33.0 µM 87% | [14]; at 100.0 µM 88% | [15]; [18] 72% | [15]; at 50.0 µM 77.4% | [16]; at 3.7 µM 89% | [16]; at 11.0 µM 95% | [16]; at 33.0 µM 94% | [16]; at 100.0 µM 94%

CCN(CC)CC(O)c1ccc2ccc3ccccc3c2c1 (stereo unspecified)
inactive: [1]; at 1.2 µM 3% | [1]; at 3.7 µM 7% | [1]; at 11.0 µM 14% | [1]; at 33.0 µM 14% | [1]; at 100.0 µM 46% | [2]; at 1.2 µM 4% | [2]; at 3.7 µM 10% | [2]; at 11.0 µM 18% | [2]; at 33.0 µM 16% | [2]; at 100.0 µM 19% | [3]; at 1.2 µM -1% | [3]; at 3.7 µM 1% | [3]; at 11.0 µM 2% | [3]; at 33.0 µM -1% | [3]; at 100.0 µM -11% | [4]; at 1.2 µM 2% | [4]; at 3.7 µM 4% | [4]; at 11.0 µM 6% | [4]; at 33.0 µM 21% | [4]; at 100.0 µM 59% | [5]; at 1.2 µM 6% | [5]; at 3.7 µM 10% | [5]; [17] -1% | [5]; at 11.0 µM 15% | [5]; at 33.0 µM 10% | [5]; [18] 52% | [5]; at 100.0 µM 39% | [6]; at 1.2 µM 3% | [6]; at 3.7 µM 7% | [6]; [17] 15% | [6]; at 11.0 µM 11% | [6]; at 33.0 µM 15% | [6]; [18] 20% | [6]; at 50.0 µM 37.4% | [6]; at 100.0 µM 33% | [7]; at 1.2 µM 7% | [7]; at 3.7 µM 23% | [7]; at 11.0 µM 35% | [7]; at 33.0 µM 28% | [8]; [17] 16% | [8]; [18] 7% | [8]; at 50.0 µM 42.7% | [9]; at 1.2 µM 0% | [9]; at 3.7 µM 5% | [9]; at 11.0 µM 15% | [9]; at 33.0 µM 35% | [9]; at 100.0 µM 57% | [10]; [17] -22% | [10]; [18] -22% | [10]; at 50.0 µM 32% | [11]; at 1.2 µM 1% | [11]; at 3.7 µM 4% | [11]; [17] 10% | [11]; at 11.0 µM -20% | [11]; at 33.0 µM 43% | [11]; at 50.0 µM 65.2% | [11]; at 100.0 µM 45% | [12]; at 1.2 µM 2% | [12]; at 3.7 µM 8% | [12]; at 11.0 µM 17% | [12]; at 33.0 µM 21% | [12]; at 100.0 µM 36% | [13]; at 1.2 µM 8% | [13]; at 3.7 µM 8% | [13]; at 11.0 µM 16% | [13]; at 33.0 µM 16% | [13]; at 100.0 µM 40% | [14]; at 1.2 µM 8% | [14]; at 3.7 µM 17% | [14]; at 11.0 µM 34% | [14]; at 33.0 µM 48% | [14]; at 100.0 µM 64% | [15]; [17] 3% | [15]; [18] 19% | [15]; at 50.0 µM 51.1% | [16]; at 1.2 µM 17% | [16]; at 3.7 µM 22% | [16]; at 11.0 µM 27% | [16]; at 33.0 µM 38% | [16]; at 100.0 µM 59%
active: [5]; at 50.0 µM 70.9% | [7]; at 100.0 µM 70% | [11]; [18] 71%

c1ccc(-c2ccnc3c2ccc2c(-c4ccccc4)ccnc23)cc1
active: [1]; at 33.0 µM 99% | [1]; at 100.0 µM 99% | [2]; at 33.0 µM 97% | [2]; at 100.0 µM 97% | [3]; at 33.0 µM 97% | [3]; at 100.0 µM 97% | [4]; at 33.0 µM 98% | [4]; at 100.0 µM 97% | [5]; at 33.0 µM 98% | [5]; [18] 97% | [5]; at 50.0 µM 91.2% | [5]; at 100.0 µM 97%
inactive: [1]; at 1.2 µM 4% | [1]; at 3.7 µM 21% | [1]; at 11.0 µM 50% | [2]; at 1.2 µM 5% | [2]; at 3.7 µM -4% | [2]; at 11.0 µM 9% | [3]; at 1.2 µM 2% | [3]; at 3.7 µM -4% | [3]; at 11.0 µM 22% | [4]; at 1.2 µM 10% | [4]; at 3.7 µM -9% | [4]; at 11.0 µM 63% | [5]; at 1.2 µM 7% | [5]; at 3.7 µM 13% | [5]; [17] 2% | [5]; at 11.0 µM 67% | [6]; at 1.2 µM 22% | [6]; at 3.7 µM 24%
